# Assay outcomes deposited in PubChem by several laboratories.
# PrPC surface inh – inhibitors of human cell surface prion protein PrPC, primary screen, cell-based, TR-FRET; 0.43% of 370,000 active; AID 720596, 2013; TR-FRET read-out; inhibition, % at 13.8 µM; Major prion protein (Homo sapiens), P04156; in the data active = inhibition above about 24%; also: 0% = median of the test wells and 100% = reference compound wells
# Yp Topo-I inh – Yersinia pestis topoisomerase I inhibitors, primary screen, biochemical, cleavage product accumulation, plate reader, single point; DNA topoisomerase I (Yersinia pestis CO92); Y. pestis Topo-I cleavage product accumulation; activity, % at 10 µM; 0.064% of 360,000 active; AID 504884, 2011; in the data active = activity above about 50%, passing the limit was not always enough; inconclusive = no clear call, values can overlap the other calls
# CCHF vOTU inh-1 – CCHFV vOTU protease inhibitors, primary screen, biochemical, Pep-AMC substrate, fluorescence | Crimean-Congo hemorrhagic fever virus L polyprotein viral ovarian tumor (vOTU) protease … | inhibition, % at 11.5 µM | 0.55% of 370,000 active | AID 651958, 2012; also: 0% = vehicle wells with enzyme and 100% = no enzyme wells
# BH1578 lux ind – inducers of Vibrio cholerae quorum light production without autoinducers, primary screen, BH1578 luxS cqsA deficient, single point; V. cholerae BH1578 lux reporter, luminescence, 6 h; activation, % at 18.7 µM; 0.16% of 350,000 active; in the data active = activation mostly above about 9.7%, no sharp cut-off; inconclusive = no clear call, values can overlap the other calls; inactive = mostly below about 3.7%
# CCHF vOTU inh-2 – CCHFV vOTU protease inhibitors, confirmation, biochemical, Pep-AMC substrate, fluorescence; shares compounds with CCHF vOTU inh-1; Recombinant CCHFV vOTU; inhibition, % at 11.5 µM; 17% of 1,900 active
# The depositor's hits bear a star; i = inactive; ? = inconclusive; / = not tested or not shown. Rows were chosen to be rich in hits. Some 1.1% of all compounds tested hit in one or more screens of this group. Rule as the data show it, unless noted: active = inhibition above about 30%; inactive = the rest.
SMILES,PrPC surface inh,Yp Topo-I inh,CCHF vOTU inh-1,BH1578 lux ind,CCHF vOTU inh-2
COc1ccc(NC(=O)Cn2nc(C(F)(F)F)c3c2CCCC3)c(OC)c1,9,10,30*,-4,-21
NC(=O)c1ccc(NC(=O)COC(=O)c2ccccc2SCC(=O)N2CCCC2)cc1,-1,4,33*,i,-6
CCOC1=C2[C@@H](CN(S(=O)(=O)c3ccc(C)cc3)[C@H]2c2cccc3ccccc23)[C@H]2C(=O)N(Cc3ccccc3)C(=O)[C@H]2C1,5,/,8,/,/
CC(O)(c1ccc(F)c(F)c1)c1nc(-c2cccc(C(F)(F)F)c2)cs1 (stereo not drawn),4,-4,39*,-1,5
O=C1c2cccc(Cl)c2C(=O)c2c1cccc2N1CCCC1,-13,4,71*,i,-14
COc1cc(C(=O)NC2CCCC2)c(Br)c(OC)c1OC,6,-6,16,0,/
Nc1ccc(N2CCCCC2)c2nonc12,-2,-8,111*,0,34*
C/C(=N\NC(=S)NC1CCCCC1)c1ccc(OC(F)F)cc1OC(F)F,4,12,33*,i,-6
CCCCCCCCN1C(=O)[C@H](CC(=O)NCc2ccc(OC)c(OC)c2)C[C@@]2(C(=O)OCC)CCCC=C12,13,/,39*,/,16
Nc1ccc2c(c1)Nc1ccccc1CC2,6,-35,5,0,/
COC(=O)C1=C(C(=O)OC)[C@]2([C@@H]3CCCCN[C@@H](Cc4ccccc4)C(=O)N3Cc3ccccc3)C=C[C@H]1O2,14,9,-5,-1,/
O=C(O)C1CC=CCC1C(=O)Nc1ccccc1 (stereo not drawn),8,3,6,i,/
COc1cc(CCc2ccccc2)c(C(=O)O)c(O)c1C/C=C(/C)CCC=C(C)C,0,17,36*,0,47*
CC(C)=CCC1=C(OCC(=O)O)C(=O)c2ccccc2C1=O,-6,-4,110*,i,85*
CCCCCCC12C(=Cc3cc4c(cc31)OCCO4)c1cc(OC)c(OC)cc1C(CC(=O)NC1CCCCC1)N2C(=O)OC (stereo not drawn),6,/,-8,/,/
COc1ccc(/C=C2\SC(=S)N(NS(=O)(=O)c3ccc(C)cc3)C2=O)c(OC)c1,-1,-1,1,0,/
O=C1c2ccccc2C(=O)C12OC2c1cccc2ccccc12 (stereo not drawn),2,-12,87*,0,48*
CCCCCn1nnnc1C1c2ccccc2OCC(=O)N1Cc1ccco1 (stereo not drawn),2,/,0,/,/
C[C@H](O)C#Cc1cnc2c(c1)C(=O)N([C@H](C)CO)C[C@@H](C)[C@@H](CN(C)Cc1ccc(-c3ccccc3)cc1)O2,-2,19,-8,0,/
Cc1sc2ncnc(N3CCCC(C)C3)c2c1C (stereo not drawn),3,14,-4,i,/
CC(=O)Nc1cccc(C(=O)N2CCN(S(=O)(=O)Cc3ccccc3)CC2)c1,-1,-3,11,-4,/
O=C(O)C1C2CCC(O2)C1C(=O)Nc1ccc(F)c(F)c1 (stereo not drawn),2,-3,-3,1,/
O=C(c1nc[nH]c1C(=O)N1CCc2ccccc2C1)N1CCc2ccccc2C1,5,-6,43*,-2,-3
O=C1OC(c2cccs2)=N/C1=C\c1ccc(-c2ccccc2Cl)o1,-12,1,32*,-4,0
CC1=NN(c2ccccc2)C(=O)/C1=C/c1cccc(C)c1,-1,-8,76*,-1,-18
SMILES,PrPC surface inh,Yp Topo-I inh,CCHF vOTU inh-1,BH1578 lux ind,CCHF vOTU inh-2
O=C1C=C(N2CC2)c2ccccc2C1=O,-32,-15,105*,-5,92*
CCCCN(C)C(=O)C1CCC(CNS(=O)(=O)c2ccc3c(c2)CC(C)N3C(C)=O)CC1 (stereo not drawn),0,15,-13,-1,/
CC(O)C(NC=C1C(=O)OC(C)(C)OC1=O)C(=O)O (stereo not drawn),-1,1,-10,0,/
CC(C)C(=O)NC(NCC1CCCO1)C(Cl)(Cl)Cl (stereo not drawn),6,-2,12,/,/
CC(C)C(NC(=O)C1CCC(C(C)(C)C)CC1)C(=O)NCCc1ccc(S(N)(=O)=O)cc1 (stereo not drawn),0,5,3,-1,/
C/C(=N\NC(=O)C1CC1)c1ccc(OC(F)F)cc1OC(F)F,6,-2,-19,0,/
C/C(=C\CNc1ncnc2nc[nH]c12)CO,4,8,1,0,/
CC1N(C)c2cc(NC(=O)c3cccs3)c(P(=O)(Nc3ccc([N+](=O)[O-])cc3)N3CCOCC3)cc2C1(C)C (stereo not drawn),5,6,7,0,/
Cc1cc(CNC(=S)Nc2ccc(S(=O)(=O)Nc3ncccn3)cc2)nn1C,-2,3,6,-1,/
O=C1C(Cl)=C(NCCN2CCOCC2)C(=O)c2ccccc21,-73,-16,43*,0,62*
C=CCn1c(O)c(C2=c3ccccc3=NC2=O)c2ccccc21,2,-15,2,-1,/
CCCCC(=O)NC(c1cccc([N+](=O)[O-])c1)c1ccc2cccnc2c1O (stereo not drawn),9,13,11,-1,/
CC(CN1CCOCC1)OC(=O)c1ccccc1Br (stereo not drawn),5,0,32*,-1,-28
COCCCn1c(N)c(C(=O)Nc2sc3c(c2C(=O)OC)CCCC3)c2nc3ccccc3nc21,-9,-4,35*,-15,-23
CCCCCCCCN1C(=O)[C@H](CC(=O)NCCc2ccccc2OC)C[C@@]2(C(=O)OC)CCCCC=C12,-6,/,47*,/,10
COC(=O)[C@]12C[C@H](CC(=O)N3CCOCC3)C(=O)N(CCC3=CCCCC3)C1=C[C@H](C(C)(C)C)O[C@@H]2C,5,/,30*,/,-8
CC1=Nc2ccccc2/C1=C/c1sc(=S)n(-c2cccc(C(=O)O)c2)c1O,-18,-10,36*,-3,26
O=C(N/N=C/c1ccc(Sc2ccccn2)o1)c1cc2ccccc2cc1O,/,6,/,-2,/
COC(=O)Nc1ccc(S(=O)(=O)NCCCCCC(=O)O)cc1,8,2,14,i,/
CCc1nc2c(OCCC3CCCCC3)cccn2c1N(C)C(=O)COc1ccccc1,20,25,36*,-1,5
O=C(/C=C/c1cccc(Cl)c1)OCC(=O)c1ccc[nH]1,-8,2,35*,0,3
COC(=O)[C@]12C[C@H](CC(=O)NCCC(C)C)C(=O)N(CCC3=CCCCC3)C1=C[C@H](C(C)(C)C)O[C@@H]2C,12,/,30*,/,5
CC1=C(C(=O)N(C(C)C)C(C)C)CC(CC(=O)NC(c2ccccc2)c2ccccc2)C(=O)N1Cc1ccc(C(C)(C)C)cc1 (stereo not drawn),3,/,35*,/,4
COc1ccc(N2C(=O)CC(Nc3cccc(C(C)=O)c3)C2=O)cc1OC (stereo not drawn),2,1,-2,/,/
